Experimental findings from PubChem BioAssay (NCATS) are described below.

A short description of test [1]: Viability qHTS for spleen associated tyrosine kinase inhibitor (SYKi) naive MV4-11 cells (AID 1963823). Further: nearly all actives have a fitted effect of over 40% in size. The procedure, abridged:
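SYKi-naive MV4-11 AML cells, 500 per well, were exposed to library compounds for 72 hr at 37 C, 5% CO2. Viability was then read by CellTiter-Glo luminescence after 10 min at room temperature.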
Background: Quantitative high-throughput screening tests each substance at several concentrations.

A short description of test [2]: Viability qHTS for spleen associated tyrosine kinase inhibitor (SYKi) drug resistant MV4-11 cells (AID 1963824). Further: nearly all actives have a fitted effect of over 35% in size. The procedure, abridged: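 SYK-inhibitor-resistant MV4-11 AML cells were seeded at 500 per well onto compound and cultured 72 hours (37 °C, 5% CO2). CellTiter-Glo was then added, and after 10 min at room temperature, luminescence gave viability.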

Inconclusive results are not listed. A number with no mark means an inactive call. The source made the active and inactive calls. The call rests on the fitted dose curve; in most records, active means well fitted cell-killing curve with a large enough effect; inconclusive means small, poorly fitted or top-dose-only effect, or effect the other way; inactive means no such curve, though single readings can be large or run the other way.
Potency means the concentration at half of the fitted maximal effect.

With `CCOC(=O)OCC/C(SC(=O)OCC)=C(\C)N(C=O)Cc1cnc(C)nc1N`, the Potency result in test [1] and in test [2] was “inactive” in each case.

Regarding `C=C(C(=O)O)C1CCC2(C)CCC(O)C(C)(O)C2C1` (stereo not given), the Potency entry in test [1] and in test [2] was “inactive” each time.

`C=CC(C)(CC/C=C(\C)C(=O)OC)OC1OC(COC(=O)CC(C)(O)CC(=O)O)C(OC2OC(CO)C(O)C(O)C2O)C(O)C1O` (stereo not given): the Potency result in test [1] and in test [2] was “inactive” throughout.

In the case of `C[C@@H]1C(=O)O[C@H](C)[C@H]1C[C@@H](O)[C@](C)(O)[C@H]1CC[C@@]2(O)C3=CC(=O)[C@@H]4C[C@@H](O)[C@@H](O)C[C@]4(C)C3CC[C@]12C` (stereo not given in full), the Potency result in test [1] and in test [2] was “inactive” throughout.

`CC(C)C(CO)Nc1nc(Nc2cc(N)cc(Cl)c2)c2ncn(C(C)C)c2n1` (stereo not given): the Potency in test [1] was 517 nM (active); in test [2], 820 nM (active).

With `C[C@H](CCC(=O)O)[C@H]1CC[C@H]2[C@@H]3C[C@H](O)[C@@H]4C[C@H](O)CC[C@]4(C)[C@H]3CC[C@]12C`, the Potency result in test [1] and in test [2] was “inactive” throughout.

For the compound `O=C(O)Cc1cn(C2OCC(O)C(O)C2O[C@@H]2O[C@H](CO)[C@@H](O)[C@H](O)[C@H]2O)c2ccccc12` (stereo not given in full), the Potency result in test [1] and in test [2] was “inactive” throughout.

Take `CC(C)C1NC(=O)CNC(=O)C2CCCN2C(=O)C(Cc2c[nH]c3ccccc23)NC(=O)CNC(=O)C(C(O)c2ccc(O)cc2)NC(=O)CNC1=O` (stereo not given): the Potency entry in test [1] and in test [2] was “inactive” each time.

For the compound `COc1cc(O)c2c(c1Cl)CC(C)OC2=O` (stereo not given), the Potency result in test [1] and in test [2] was “inactive” each time.

Consider `O=C(/C=C/c1ccc2ccccc2n1)c1ccncc1`, for which the Potency in test [1] is 1460 nM (active); in test [2], 1640 nM (active).

Regarding `C=C[C@H]1[C@H](O[C@@H]2O[C@H](CO)[C@@H](O)[C@H](O)[C@H]2O)OC=C(C(=O)OC)[C@H]1CCOC(=O)c1cc(O)c(O)c(O)c1`, the Potency entry in test [1] and in test [2] was “inactive” throughout.

As for `CC(C)=C1CC2C(CCC2(C)O)C(C)(O)CC1=O` (stereo not given), the Potency entry in test [1] and in test [2] was “inactive” each time.

For the compound `Oc1cccc(-c2nc(N3CCOCC3)c3sccc3n2)c1`, the Potency in test [1] is 820 nM (active); in test [2], 2060 nM (active).

Turning to `C[C@H]1[C@H](C)CC[C@]2(C(=O)O[C@@H]3O[C@H](CO)[C@@H](O)[C@H](O)[C@H]3O)CC[C@]3(C(=O)O)C(=CCC4[C@@]5(C)CC[C@H](O[C@@H]6O[C@H](CO)[C@@H](O)[C@H](O)[C@H]6O)C(C)(C)C5CC[C@]43C)[C@H]12` (stereo not given in full), the viability (% of control) in test [1] was 69.7% [at 9.25 µM]. The viability, % of control in test [2] is 96% [at 9.25 µM].

As to `C[C@@H]1CC[C@]2(C(=O)O)CC[C@]3(C)C(=CCC4[C@@]5(C)C[C@@H](O)[C@@H](O)C(C)(C)C5CC[C@]43C)C2[C@]1(C)O` (stereo not given in full), the Potency entry in test [1] is “inactive”. Further, the Potency in test [2] was 3550 nM (active).

With `C[C@H](NC(=O)C(C)(C)Oc1ccc(C(F)(F)F)cn1)[C@@H](Cc1ccc(Cl)cc1)c1cccc(C#N)c1`, the figures for the Potency in test [1] and in test [2] were 13000 nM (active) and 9200 nM (active), respectively.

Turning to `CC(=O)O[C@@H]1[C@@H](O)[C@H](C)O[C@@H](O[C@H]2[C@@H]3C=CO[C@@H](O[C@@H]4O[C@H](CO)[C@@H](O)[C@H](O)[C@H]4O)[C@@H]3[C@@]3(CO)O[C@@H]23)[C@@H]1OC(=O)/C=C/c1ccccc1`, the Potency entry in test [1] and in test [2] was “inactive” in each case.

On to `CN(CCCNC(=O)c1ccc2nc3c(c(Cl)c2c1)CCCC3)Cc1ccccc1`, for which the Potency was 5800 nM (active) in test [1] and 8200 nM (active) in test [2].

As to `C=C1C(=O)O[C@H](CCC)[C@H]1C(=O)O`, the Potency result in test [1] and in test [2] was “inactive” throughout.

For `CC1C(=O)OCC2=CCN3CCC(OC(=O)C(C)(O)C1(C)O)C23` (stereo not given), the Potency entry in test [1] and in test [2] was “inactive” throughout.

Regarding `COc1ccc(CCC(=O)c2c(O)cc(O[C@@H]3O[C@H](CO)[C@@H](O)[C@H](O)[C@H]3O[C@@H]3O[C@@H](C)[C@H](O)[C@@H](O)[C@H]3O)cc2O)cc1O`, the Potency result in test [1] and in test [2] was “inactive” throughout.

With `CN(C)S(=O)(=O)c1ccc2c(c1)/C(=C/c1cc3c([nH]1)CCCC3)C(=O)N2`, the figures for the Potency in test [1] and in test [2] were 820 nM (active) and 1640 nM (active), respectively.

As for `C=C(C)C(=O)O[C@H]1C[C@@](C)(O)C(=O)CC(O)/C(C)=C\[C@H]2OC(=O)C(=C)[C@H]12` (stereo not given in full), the results for the Potency in test [1] and in test [2] were 1610 nM (active) and 2020 nM (active), respectively.

For `CC(O)(CC(=O)O)CC(=O)OCc1ccc(O[C@@H]2O[C@H](CO)[C@@H](O)[C@H](O)[C@H]2O)cc1` (stereo not given in full), the Potency entry in test [1] and in test [2] was “inactive” in each case.

Take `Cc1ccc(NS(=O)(=O)c2cc3c(cc2N[C@@H](C)CO)NC(=O)CC3)cc1Cl`: the figures for the Potency in test [1] and in test [2] were 16400 nM (active) and 11600 nM (active), respectively.

For `CC(O)C(O)/C=C/C=C/C(=O)O[C@@H]1C=C2COC(=O)[C@]2(O)[C@@]2(C)CCCC(C)(C)C12` (stereo not given in full), the Potency result in test [1] and in test [2] was “inactive” each time.

As to `COc1cc(/C=C/C(=O)O[C@@H]2C[C@](O)(C(=O)O)C[C@@H](O)[C@H]2O)ccc1O`, the Potency result in test [1] and in test [2] was “inactive” in each case.

`O=C(Nc1cccc(Nc2cc(Nc3cccc(C(F)(F)F)c3)ncn2)c1)C1CC1`: the figures for the Potency in test [1] and in test [2] were 164 nM (active) and 259 nM (active), respectively.

For `Cc1[nH]c2ccccc2c1C1=C(NCCc2ccc(F)cc2)C(=O)N(C)C1=O`, the Potency is 16400 nM (active) in test [1] and 11600 nM (active) in test [2].

In the case of `CC(C)CC(c1c(O)c(C=O)c(O)c(C=O)c1O)C1CCC(C)(O)C2CC(C(C)(C)O)CCC12C` (stereo not given), the Potency entry in test [1] and in test [2] was “inactive” in each case.
